# In all, about 81,000 sequences were measured (“one-hybrid fitness for binding NBS DNA”: median about -0.1, highest 2% from about 0.36 on). Many of the other results were omitted from the sample, so the highest values are more common in it than they were.
# B1: Caulobacter ParB omega fusion; a variant is named by its letters at X, in order, B8GW30 (parent)
# chain: MESVVVGEPGMSEGRRGLGRGLSALLGEVDAAPAQAPGEQLGGSREAPIEILQRNPDQPRRTFREEDLEDLSNSIREKGVLQPILVRPSPDTAGEYQIVAGERAWRAAQRAGLKTVPIMVRELDDLAVLEIGIIENVQRADLNVLEEALSYKVLMEKFERTQENIAQTIGKSXSHVANXMRLLXLPDEVQSYLVSGELTAXHARAIAAAADPVALAKQIIEGGLSVRETEALARKAPNLSAGKSKGGRPPRVKDTDTQALESDLSSVLGLDVSIDHRGSTGTLTITYATLEQLDDLCNRLTRGI
# Variants of: B1
# Assay: one-hybrid fitness for binding NBS DNA (the Noc-binding site; scaled: cognate 1, non-cognate 0); higher = stronger binding
# Details: with NBS DNA site
# How it was run: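 Bacterial one-hybrid selection in E. coli USO rpoZ- hisB- pyrF- with a HIS3 reporter carrying the site 19 bp from the promoter, screening Caulobacter ParB libraries with four specificity codons randomised (NNS). Cells grew 48 hours at 37°C on M9-minus-histidine plus 0.1 mM IPTG and 5 mM 3-AT. Plasmids before and after selection were Illumina-sequenced, three replicate libraries pooled, and variants under 10 reads dropped. Fitness is the log change in variant-to-wild-type read ratio, rescaled to cognate 1, non-cognate 0.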
row,Variant,one-hybrid fitness for binding NBS DNA
1,YRCS,≤ 0.2
2,QPDL,≤ 0.2
3,QYVG,≤ 0.2
4,RKCC,≤ 0.2
5,HGRR,≤ 0.2
6,EGQR,≤ 0.2
7,QIKA,0.351
8,QAVA,≤ 0.2
9,QALA,≤ 0.2
10,QMKA,0.596
11,QAKA,0.521
12,QCKA,0.608
13,QMVA,≤ 0.2
14,QMIA,≤ 0.2
15,QHKA,0.597
16,QHIA,≤ 0.2
17,QPKA,≤ 0.2
18,QHVA,≤ 0.2
19,NDTL,≤ 0.2
20,YAKI,≤ 0.2
21,LRRN,≤ 0.2
22,TCKG,≤ 0.2
23,WGAS,≤ 0.2
24,PPRC,≤ 0.2
25,QLKA,0.466

row,Variant,one-hybrid fitness for binding NBS DNA
1,QLVA,≤ 0.2
2,QWKA,≤ 0.2
3,QKKA,0.577
4,QKVA,≤ 0.2
5,QSKA,0.558
6,QKPA,≤ 0.2
7,QLLA,≤ 0.2
8,QSVA,≤ 0.2
9,AVKE,≤ 0.2
10,NQRA,≤ 0.2
11,FGAF,≤ 0.2
12,QMKR,1.03
13,QMVP,≤ 0.2
14,QMKL,0.262
15,QMVR,0.424
16,QMVD,≤ 0.2
17,QMKG,0.336
18,TAHS,≤ 0.2
19,IMVC,≤ 0.2
20,HTKM,≤ 0.2
21,KTGG,≤ 0.2
22,ETHC,≤ 0.2
23,RRQK,0.261
24,RRDR,0.666
25,RRLR,0.702

row,Variant,one-hybrid fitness for binding NBS DNA
1,RRLQ,0.209
2,RPDR,≤ 0.2
3,RRGR,0.744
4,RRGF,≤ 0.2
5,RRQR,0.765
6,RRLG,0.245
7,RRGQ,0.239
8,RRQF,0.221
9,SFAS,≤ 0.2
10,HDCG,≤ 0.2
11,DQVR,≤ 0.2
12,KNLL,≤ 0.2
13,DPPY,≤ 0.2
14,PPNW,≤ 0.2
15,ARKC,≤ 0.2
16,HVNI,≤ 0.2
17,HCSE,≤ 0.2
18,RERR,≤ 0.2
19,RRSF,≤ 0.2
20,RRSR,0.756
21,RGRR,0.336
22,RCER,0.245
23,RRNE,≤ 0.2
24,RRSM,0.311
25,RPER,≤ 0.2

row,Variant,one-hybrid fitness for binding NBS DNA
1,RRRR,0.904
2,RRNG,0.343
3,RRER,0.629
4,RRNR,0.813
5,PAQI,≤ 0.2
6,TDSA,≤ 0.2
7,YSRC,≤ 0.2
8,RRWR,0.732
9,RRWG,0.216
10,RRCC,0.325
11,RRWK,0.249
12,RRYR,0.728
13,RRCF,≤ 0.2
14,RRCR,0.75
15,RRHR,0.771
16,RRHF,0.207
17,RRHQ,0.293
18,ETHW,≤ 0.2
19,GAPL,≤ 0.2
20,TTDQ,≤ 0.2
21,QPFL,≤ 0.2
22,QGKK,≤ 0.2
23,MPVQ,≤ 0.2
24,KLMT,≤ 0.2
25,PRPV,≤ 0.2

row,Variant,one-hybrid fitness for binding NBS DNA
1,TLPW,≤ 0.2
2,PPHD,≤ 0.2
3,RYTW,≤ 0.2
4,QTRL,0.406
5,QTVL,≤ 0.2
6,DPRL,≤ 0.2
7,QCRL,0.401
8,QTDL,≤ 0.2
9,DIRL,≤ 0.2
10,QMRL,0.287
11,QTYL,≤ 0.2
12,QTKL,0.395
13,QCKL,0.307
14,QPRL,≤ 0.2
15,DCRL,0.405
16,DKKC,≤ 0.2
17,LTSP,≤ 0.2
18,DSLM,≤ 0.2
19,GRHR,≤ 0.2
20,VANW,≤ 0.2
21,RFPW,≤ 0.2
22,RCCM,≤ 0.2
23,PGLH,≤ 0.2
24,CHHR,≤ 0.2
25,QRKL,0.367

row,Variant,one-hybrid fitness for binding NBS DNA
1,QRVL,≤ 0.2
2,QRYL,≤ 0.2
3,FRYF,≤ 0.2
4,INML,≤ 0.2
5,RHHD,≤ 0.2
6,RHHS,0.443
7,RHRD,≤ 0.2
8,RHNH,≤ 0.2
9,RHRS,0.585
10,RHYS,0.376
11,RHHN,≤ 0.2
12,RHRN,≤ 0.2
13,RHIS,≤ 0.2
14,RHDS,≤ 0.2
15,RHWS,≤ 0.2
16,RHNS,0.505
17,MVLT,≤ 0.2
18,QIMY,≤ 0.2
19,AMWR,≤ 0.2
20,RYEA,≤ 0.2
21,SMFC,≤ 0.2
22,RFVV,≤ 0.2
23,KGDK,≤ 0.2
24,QCAY,0.21
25,QRAY,0.516

row,Variant,one-hybrid fitness for binding NBS DNA
1,QSFY,≤ 0.2
2,QCFY,0.213
3,QRFY,0.392
4,QSAY,≤ 0.2
5,PAFP,≤ 0.2
6,VCPS,≤ 0.2
7,MCMN,≤ 0.2
8,DHRV,≤ 0.2
9,QRTS,0.685
10,QSTM,≤ 0.2
11,QRTQ,0.437
12,QCTQ,≤ 0.2
13,QSTQ,≤ 0.2
14,QRTV,0.412
15,QCTV,≤ 0.2
16,QRTG,0.356
17,QRTF,0.294
18,QRTM,0.414
19,QCTM,≤ 0.2
20,QPTV,≤ 0.2
21,ATLR,≤ 0.2
22,IYRI,≤ 0.2
23,AKFY,≤ 0.2
24,IYLA,≤ 0.2
25,KPSG,≤ 0.2

row,Variant,one-hybrid fitness for binding NBS DNA
1,GTKT,≤ 0.2
2,SIIE,≤ 0.2
3,QPTC,≤ 0.2
4,QRTD,0.259
5,QCTH,0.295
6,QCTC,≤ 0.2
7,QRTC,0.395
8,QRTP,0.263
9,QRTH,0.57
10,QRTN,0.429
11,QRTK,0.414
12,QCTK,≤ 0.2
13,QPTK,≤ 0.2
14,QPTH,≤ 0.2
15,LCDV,≤ 0.2
16,ANGR,≤ 0.2
17,WTTR,≤ 0.2
18,MSHC,0.26
19,SNER,≤ 0.2
20,FAVS,≤ 0.2
21,FHLT,≤ 0.2
22,QRTY,0.519
23,EFTH,≤ 0.2
24,QCTY,0.225
25,EFTS,≤ 0.2

row,Variant,one-hybrid fitness for binding NBS DNA
1,EFTN,0.392
2,QPTY,≤ 0.2
3,PRAG,≤ 0.2
4,GACS,≤ 0.2
5,RTMN,≤ 0.2
6,RHMN,≤ 0.2
7,RLMR,0.341
8,RTMP,≤ 0.2
9,RCMR,0.461
10,RKMP,≤ 0.2
11,RKMH,0.214
12,RTMR,0.503
13,RKMR,0.577
14,RPMR,≤ 0.2
15,RHMR,0.368
16,RHMP,≤ 0.2
17,SFRE,≤ 0.2
18,NGWG,≤ 0.2
19,SIAC,≤ 0.2
20,KQGK,≤ 0.2
21,IDPS,≤ 0.2
22,ICRN,≤ 0.2
23,NDES,≤ 0.2
24,PLNE,≤ 0.2
25,RGAY,≤ 0.2

row,Variant,one-hybrid fitness for binding NBS DNA
1,IIPP,≤ 0.2
2,THSS,≤ 0.2
3,NHMG,≤ 0.2
4,RRMR,0.723
5,RIMR,0.319
6,RRMF,≤ 0.2
7,RQMR,0.385
8,RQMP,≤ 0.2
9,RAMR,0.341
10,RQMD,≤ 0.2
11,RRMQ,0.253
12,RSMR,0.369
13,VAIA,≤ 0.2
14,LTDL,≤ 0.2
15,HGGT,≤ 0.2
16,AFTK,≤ 0.2
17,SQEG,≤ 0.2
18,CATP,≤ 0.2
19,LHPG,≤ 0.2
20,CDGK,≤ 0.2
21,SSSM,≤ 0.2
22,GDDT,≤ 0.2
23,QKAG,≤ 0.2
24,QKAC,≤ 0.2
25,QKFS,0.277

row,Variant,one-hybrid fitness for binding NBS DNA
1,QKFF,≤ 0.2
2,QKAT,0.543
3,QKFT,0.366
4,SHPD,≤ 0.2
5,QKML,≤ 0.2
6,HTHP,≤ 0.2
7,RGSE,≤ 0.2
8,SGGC,≤ 0.2
9,TILG,≤ 0.2
10,LRDT,≤ 0.2
11,RTGI,≤ 0.2
12,RYVC,≤ 0.2
13,RYKP,≤ 0.2
14,RYKH,0.396
15,RYKS,0.57
16,RYKC,0.367
17,RYKD,≤ 0.2
18,RYKN,0.218
19,RYYC,≤ 0.2
20,RYVH,≤ 0.2
21,KHNS,≤ 0.2
22,NLKT,≤ 0.2
23,YEHY,≤ 0.2
24,ADVD,≤ 0.2
25,SIIV,≤ 0.2

row,Variant,one-hybrid fitness for binding NBS DNA
1,DVHC,≤ 0.2
2,VIQR,≤ 0.2
3,YNMS,≤ 0.2
4,QLDY,≤ 0.2
5,QKYY,≤ 0.2
6,QKDY,≤ 0.2
7,QCYY,0.275
8,QTRY,0.685
9,QTWY,≤ 0.2
10,QKRY,0.518
11,QCRY,0.637
12,QLRY,0.451
13,QLYY,≤ 0.2
14,QTYY,0.262
15,QPRY,≤ 0.2
16,GQTS,≤ 0.2
17,PQAC,≤ 0.2
18,GTQM,≤ 0.2
19,HAAV,≤ 0.2
20,KEKL,≤ 0.2
21,GHAV,≤ 0.2
22,VLHR,≤ 0.2
23,PYWE,≤ 0.2
24,HKSN,≤ 0.2
25,MTAW,≤ 0.2

row,Variant,one-hybrid fitness for binding NBS DNA
1,VLNA,≤ 0.2
2,TGSV,≤ 0.2
3,QAYY,≤ 0.2
4,QIYY,≤ 0.2
5,QAFY,0.396
6,QMYY,≤ 0.2
7,QIHY,≤ 0.2
8,QARY,0.499
9,QMDY,≤ 0.2
10,QADY,≤ 0.2
11,QIRY,0.378
12,QAAY,≤ 0.2
13,QMRY,0.566
14,QAFN,≤ 0.2
